From PubChem BioAssay
Giardia kill: Giardia lamblia killing; Giardia lamblia trophozoite viability; activity change, % at 7.66 µM, hits read low; 0.15% of 340,000 active; AID 540267; in the data active means activity change below about -80%; inconclusive means between about -30% and that limit;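 further: parasites exposed to compound for two days anaerobically before the ATP read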
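Giardia lamblia trophozoites (100 cells/well) were incubated with compounds for 48 h at 37 deg C under anaerobic conditions. Viability was read as ATP content by one-step luminescence after 15-30 min at room temperature.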
MCF10A rerep: inducers of DNA re-replication in MCF 10A breast cells; AID 624296; MCF 10A DNA re-replication, Hoechst nuclear intensity, 48 h; 2.9% of 350,000 active; Potency, µM (doses to about 46.1 µM), usual class: activators; further: nearly all actives have a fitted effect of over 50% in size
RORgamma inh: inhibitors of mouse ROR gamma transcriptional activity; P51450; Potency, µM (doses to about 53.6 µM), usual class: inhibitors; 5.4% of 310,000 active; Drosophila S2 Gal4-RORgamma UAS-luciferase reporter, 20 h; further: nearly all actives have a fitted effect of over 60% in size
Target sequence (P51450 whole entry, looked up, the tested form may be a part): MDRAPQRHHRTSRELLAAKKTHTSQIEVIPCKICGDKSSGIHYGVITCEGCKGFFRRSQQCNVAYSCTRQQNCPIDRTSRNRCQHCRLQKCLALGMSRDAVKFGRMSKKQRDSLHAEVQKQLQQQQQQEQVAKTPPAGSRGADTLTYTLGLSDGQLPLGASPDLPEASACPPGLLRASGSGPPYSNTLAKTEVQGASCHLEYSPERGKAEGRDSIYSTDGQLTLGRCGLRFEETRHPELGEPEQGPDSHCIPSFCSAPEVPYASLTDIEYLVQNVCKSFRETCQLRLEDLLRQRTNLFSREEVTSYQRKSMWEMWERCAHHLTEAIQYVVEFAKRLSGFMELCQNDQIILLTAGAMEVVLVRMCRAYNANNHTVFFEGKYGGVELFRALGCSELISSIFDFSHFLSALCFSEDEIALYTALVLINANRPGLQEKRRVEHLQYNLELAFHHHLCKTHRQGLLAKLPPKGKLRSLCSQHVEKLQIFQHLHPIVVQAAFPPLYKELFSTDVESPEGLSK
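Schneider cells (Drosophila), stable Gal4 DBD–ROR gamma + UAS-luc; 1 hr cmpd preincubation; Cu2+ induction 700 uM final; 20 hr ambient; luminescence.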
SW480 rereplic: DNA re-replication induction in SW480 cells; SW480 DNA re-replication, Hoechst DNA content imaging, 48 h; Potency, µM (doses to about 46.1 µM), most hits filed as activators; 1.8% of 340,000 active; further: nearly all actives have a fitted effect of over 55% in size
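Cells (250 per well) received 23 nL compound or DMSO by pin tool and were kept 48 hr at 37 C, 5% CO2. Nuclei were then stained with Hoechst for 40 min and scanned for DNA content.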
Gal4-VP16 FLuc: counter-screen for ROR gamma inhibitors: Gal4-VP16 reporter | Potency, µM (top dose mostly 53.6 µM), usual class: inhibitors | Drosophila S2 Gal4-VP16 UAS-luciferase, luminescence, 20 h | 3.5% of 310,000 active | AID 2546;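 further: Gal4-VP16 expression switched on by copper sulfate through the metallothionein promoter; nearly all actives have a fitted effect of over 50% in size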
BCR signal inh: inhibitors of chronic active B-cell receptor signaling; ABC-DLBCL IkBa-CBG/CBR reporter, luminescence ratio, 4 h; AID 493014; Potency, µM (highest dose often 46.1 µM), hits mostly inhibitors; 0.05% of 340,000 active; active means well fitted inhibition curve with a large enough effect in the signal ratio, with a control signal flat, not every such curve was filed as active; inconclusive means small, poorly fitted or top-dose-only effect, or effect the other way, or a change in a side signal; the % refers to the signal ratio
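Doxycycline induced both beetle luciferases in TMD8 lymphoma cells; IKK-driven degradation limits the IkappaBalpha-fused green signal, while red luminescence normalises for cell number and nonspecific effects. Compounds tested up to 46 uM, 4 hrs.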
A number is an active result; – = inactive; ? = inconclusive; · = no result given; [ ] = dose if it differs, or a comment. An excerpt weighted towards active compounds, which were near 8.3% of everything screened. Unless noted, the call rests on the fitted dose curve; in most records, active means well fitted curve in the direction sought with a large enough effect; inconclusive means small, poorly fitted or top-dose-only effect, or another doubt; inactive means no such curve, though single readings can be large; an effect the other way counts as inactive or inconclusive.

SMILES | Giardia kill | MCF10A rerep | RORgamma inh | SW480 rereplic | Gal4-VP16 FLuc | BCR signal inh
Cc1sc2nc(C(C)C)nc(SCC(=O)NCc3ccco3)c2c1C | – | ? | 5µM | ? | ? | –
O=C(CCl)Nc1cccc(Oc2cnccn2)c1 | – | ? | ? | – | ? | ?
CC(C)c1ccc(NC(=S)NN2CCOCC2)cc1 | – | – | 8.9µM | – | ? | –
Cc1cccc(NC(=O)CSc2nnc3[nH]c(=O)cc(-c4ccccc4)n23)c1C | · | · | · | · | · | –
COc1ccc(CCc2cc(OC)c(OC)c(OC)c2)cc1 | – | 1.8µM | · | ? | · | ·
CC1=C/C(=N\NC(=O)c2ccccc2)CC1 | – | – | 12.6µM | – | ? | ?
CCN(CC)CCNc1cc(C)nc2c1C(=O)C(=O)C=C2N1CCCCC1 | – | – | 5µM | ? | – | ?
S=C(NCCc1ccccc1)N1CCCC1 | – | – | · | – | · | ·
Cc1ccc(NC(=O)NCc2ccc3c(c2)OCO3)cc1C | – | ? | – | – | – | ?
O=C1CSC(=S)N1/N=C/c1ccc(Cl)c([N+](=O)[O-])c1 | · | · | – | · | – | –
O=C(Nn1cnnc1)c1ccc(F)cc1 | – | – | – | – | – | –
COc1ccc(-c2nnc(SCC(=O)Nc3nncs3)o2)cc1 | – | – | 7.1µM | – | 8.9µM | –
Cc1ccc(S(=O)(=O)N2CCOCC2)cc1C(=O)NC1CCCC1 | – | – | – | – | – | –
O=C(Nc1ccccn1)C1CCCN(c2ncnc3c2nc2n3CCCCC2)C1 (centres undefined) | – | 23.1µM | – | – | – | –
CNc1ccc(Br)cc(C(=O)/C=C/c2ccc(OC)cc2OC)c1=O | – | ? | – | – | – | –
C(=C\c1cc(/C=C/c2ccccc2)ncn1)/c1ccccc1 | – | – | – | – | – | –
O=C(Nc1ccc(F)cc1F)c1cc2ccccc2oc1=O | – | – | – | – | – | –
COC(=O)c1ccc2c(=O)n(CCCCCC(=O)N3CCN(c4ccccc4)CC3)c(=O)[nH]c2c1 | – | 15µM | – | – | – | ?
O=C(NNC(=O)c1ccccc1O)c1ccc(S(=O)(=O)Nc2ccccc2)cc1 | – | – | · | 11µM | · | –
CCCCCCCCCCCCCCCCn1cc[n+](CC(C)=O)c1 | – | 15µM | ? | – | –[10 µM] | –
Cc1ccc(/C=N/n2c(-c3ccc(Cl)cc3)n[nH]c2=S)s1 | – | – | 1.41µM | – | – | –
CCc1cc(=O)oc2cc(C)c(CN3CCCC(C)C3)c(O)c12 (centres undefined) | – | 23µM | – | – | – | –
CCn1c(NCc2ccco2)nc2c1c(=O)n(C)c(=O)n2C | – | – | – | – | – | ?
CC(NC(=O)COC(=O)C12CC3CC(CC(Br)(C3)C1)C2)c1ccccc1 (centres undefined) | – | ? | · | – | · | ?
CCOc1ccc(CN2CCNC(=O)C2CC(=O)NCCc2ccccn2)cc1 (centres undefined) | – | – | – | – | – | –
SMILES | Giardia kill | MCF10A rerep | RORgamma inh | SW480 rereplic | Gal4-VP16 FLuc | BCR signal inh
COc1cc(OC)cc(C(=O)O/N=C(\N)c2ccccn2)c1 | – | – | – | – | – | ?
O=C(O)COc1ccccc1/C=N/NC(=O)c1ccncc1 | · | – | – | – | – | ·
CC(C)(C)OC(=O)C[C@@H]1C/C=C\C[C@H](CC(=O)N(CCO)Cc2ccccc2)C(=O)N2CCC[C@@H]2COC1=O | – | – | · | – | · | ?
COc1ccc(/C=C\C(=O)Nc2ccccc2C(=O)O)cc1OC | · | · | ? | · | 1.1µM | ·
CC1=CCC2C(=O)N(Cc3ccccc3)C(=O)C2C1 (centres undefined) | – | – | – | –[9.22 µM] | – | –
CC(C)OC(=O)c1ccccc1C(=O)c1ccc(N)c([N+](=O)[O-])c1 | – | – | – | – | – | –
Cc1ccc(NS(=O)(=O)c2ccccc2)c(NS(=O)(=O)c2ccccc2)c1 | – | – | · | – | · | ·
CC1=NN(C(N)=S)C(=O)C1N=Nc1c(Br)cc(Br)cc1Br (centres undefined) | ? | ? | 1.41µM | –[1.84 µM] | 1.26µM | –
Cc1cccc(CN2CCN(Cc3ccc4nonc4c3)CC2CCO)n1 (centres undefined) | – | – | – | – | – | –
